Measurements as given in PubChem BioAssay (NCI).
Compounds without any hit were thinned out: in the full panel of roughly 83,000, 20% have a hit.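 The test compound was applied at a single concentration to cells in 96-well plates for 48 hours, and percent growth was recorded.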 Values without a mark were called inactive. Calls of active or inactive are those of the source. How the source made its calls: active means growth percent below 10; inactive means the rest.

Experiments:
Experiment in all cases: NCI-60 one-dose screen, 48 h (100 = growth as untreated, 0 = no growth, -100 = all killed)
Settings in all cases: 10 µM unless noted
SR leukemia = system: SR leukemia
RPMI-8226 leukemia = system: RPMI-8226 leukemia
OVCAR-8 ovarian = system: OVCAR-8 ovarian
OVCAR-5 ovarian = system: OVCAR-5 ovarian
OVCAR-4 ovarian = system: OVCAR-4 ovarian
SK-OV-3 ovarian = system: SK-OV-3 ovarian
IGROV1 ovarian = system: IGROV1 ovarian
OVCAR-3 ovarian = system: OVCAR-3 ovarian
HS 578T breast = system: HS 578T breast
NCI/ADR-RES ovarian = system: NCI/ADR-RES ovarian
T-47D breast = system: T-47D breast
BT-549 breast = system: BT-549 breast
MDA-MB-435 melanoma = system: MDA-MB-435 melanoma
SW-620 colon = system: SW-620 colon
MCF7 breast = system: MCF7 breast
HCT-116 colon = system: HCT-116 colon
HCC-2998 colon = system: HCC-2998 colon
KM12 colon = system: KM12 colon

Row | Compound | growth (SR leukemia) | growth (RPMI-8226 leukemia) | growth (OVCAR-8 ovarian) | growth (OVCAR-5 ovarian) [%] | growth (OVCAR-4 ovarian) [%] | growth (SK-OV-3 ovarian) [%] | growth (IGROV1 ovarian) [%] | growth (OVCAR-3 ovarian) | growth (HS 578T breast) [%] | growth (NCI/ADR-RES ovarian) | growth (T-47D breast) | growth (BT-549 breast) | growth (MDA-MB-435 melanoma) | growth (SW-620 colon) | growth (MCF7 breast) | growth (HCT-116 colon) | growth (HCC-2998 colon) | growth (KM12 colon) [%]
1 | O=C(Nc1cccnc1Nc1ccccc1)c1cn(Cc2cccc(Oc3ccccc3)c2)nn1 | 26.6% | 57.2% | 71.4% | 103 | 86.9 | 77.1 | 78.1 | 52.6% | 40.8 | 33.8% | 71.3% | 66.2% | -19.3% (active) | 42.4% | 23.5% | 33.1% | 90.1% | 35
2 | C/C(=C(\c1ccc(OCCN2CCCCCC2)cc1)c1ccc(OC(=O)c2ccccc2)cc1)c1ccc(Cl)cc1 | -16.1% (active) | 13.1% | 42.6% | 68.5 | 37.5 | 77.1 | 46.7 | 61.8% | 42 | 59% | 42.6% | 68.5% | 56% | 25.8% | 14.5% | 17.9% | 60.7% | 32.1
3 | Nc1ccc(Br)cc1C(F)(F)F | 112% | 115% | 100% | 94.9 | 124 | 103 | 114 | 120% | 113 | 106% | 96.7% | 107% | 117% | 111% | 106% | 103% | 114% | 112
4 | CN(C)c1ccc(CNCCO)cc1 | 108% | 84.6% | 90.6% | 67.6 | 112 | 71.4 | 107 | 104% | 96 | 103% | 55.5% | 75.7% | 102% | 94.5% | 94% | 72.1% | 109% | 105
5 | CNC(=O)Nc1ccc(-c2ccc3ncnc(Nc4cccc(Cl)c4)c3c2)cc1 | 27.6% | 55.1% | 54.6% | 55.1 | 69.7 | 19.3 | 12.3 | 39.6% | 46.5 | 57.6% | -4.13% (active) | 50.9% | 64% | 93.9% | 22.6% | 65.9% | 74% | 61.3
6 | C=C1CC[C@@H]2C(C)(C)[C@H](O)CC[C@@]2(C)[C@@H]1COc1ccc2ccc(=O)oc2c1 | 85.5% | 6.64% (active) | 17% | 109 | 50.8 | 104 | 60.7 | 46.8% | 69.8 | 5.04% (active) | 7.88% (active) | 5.68% (active) | 64.4% | 89.5% | 53.9% | 64.1% | 95.4% | 28.2
7 | CCOC(=O)CNC1=C(Cl)C(=O)N(Cc2ccc(Cl)cc2)C1=O | 105% | 96.6% | 100% | 96.2 | 101 | 99.6 | 97.9 | 105% | 101 | 104% | 93.3% | 109% | 105% | 99.8% | 99.7% | 102% | 103% | 110
8 | O=C(Nc1ccc(Nc2ccncc2)cc1)c1ccc(Nc2ccnc3ccc([N+](=O)[O-])cc23)cc1 | -14.2% (active) | 63.4% | 104% | 105 | 84.4 | 89.1 | 97 | 93.1% | 110 | 106% | 122% | 107% | 104% | 105% | 91.9% | 97% | 76.7% | 90.1
9 | Cn1cc(-c2csc(-c3cn(CCCN4CCOCC4)c4ccc(F)cc34)n2)c2cccnc21 | 48.4% | 34.8% | 47.6% | 73 | 56.6 | 80 | 76.3 | 77.6% | 46.6 | 53.8% | 41.1% | 71.6% | 65.3% | 61% | 34.1% | 72.3% | 65.4% | 34.3
10 | Nc1ncccc1O | 65.5% | 87% | 81% | 98.7 | 98.4 | 107 | 67.2 | 131% | 109 | 77% | 96.2% | 93.7% | 109% | 51% | 68.6% | 37.9% | 97.4% | 100
11 | CCn1cc(Cc2cc(C(=O)Nc3cc4cc(OC)c(OC)cc4c(C)n3)ccc2Cl)cn1 | 10% | 29.6% | 34.6% | 103 | 58.2 | 57.9 | 69.5 | 38% | 49.5 | 22.5% | 19.8% | 17.3% | 2.12% (active) | 38.3% | 18.5% | 10.3% | 65.1% | 37.7
12 | CN1C(=O)/C(=C/c2ccc(C(=O)Nc3ncc(Cc4cc(Cl)ccc4Cl)s3)cc2)SC1=S | 63.9% | 57% | 80.8% | 70.7 | 57 | 71.1 | 56.9 | 80.1% | 80.9 | 70.2% | 59.8% | 85.2% | 5.7% (active) | 62.8% | 67.4% | 60.9% | 83.1% | 49.8
13 | O=C1CCCCN1c1ccc(C2=NCCCN2)cc1 | 99.8% | 57.4% | 104% | 95.9 | 91.3 | 119 | 95.9 | 83.9% | 73.2 | 103% | 57.8% | 89.6% | 96.9% | 85.7% | 84.2% | 92.1% | 109% | 90
14 | c1ccc2cc(Cn3cc(CSc4nc5ccccc5s4)nn3)ccc2c1 | 103% | 95.7% | 90.7% | 99.7 | 98.1 | 93.3 | 93.9 | 103% | 87.1 | 96.9% | 80.8% | 96.3% | 105% | 94.5% | 91.7% | 96.3% | 102% | 100
15 | CN1CCOCCN(C)Cc2ccc3ccc(cc3c2)CN(C)CCOCCN(C)Cc2ccc3ccc(cc3c2)C1 | 9.14% (active) | 36.7% | 103% | 134 | 78.4 | 146 | 74.8 | 75.6% | 90.6 | 83.5% | 119% | 93.6% | 82.9% | 22.4% | 77.5% | 28.3% | 100% | 73.7
16 | COC1C(O)CC(OC2CC(OC3CC(O[C@@H]4C(=O)c5c(cc6cc(OC7CC(OC8CC(O)C(O)C(C)O8)C(O)C(C)O7)c(C)c(O)c6c5O)CC4[C@H](OC)C(=O)C(C)=O)OC(C)C3O)OC(C)C2O)OC1C (stereo partly drawn) | -5.46% (active) | 1.67% (active) | 4.01% (active) | 13.9 | 10.7 | 17.4 | 13.6 | 6.3% (active) | 10.8 | 18.8% | -4.93% (active) | -18.8% (active) | -74.8% (active) | 8.3% (active) | 3.16% (active) | 4.47% (active) | -14.3% (active) | 13
